{
  "source": "PubChem BioAssay (EPA / NIEHS)",
  "note": "Active and inactive are the calls of the source. The calls were made as follows: active = hit-call score of the fitted dose curve at least 0.9, where 1 is the maximum; inactive = score below 0.9.",
  "data": [
    {"read-out": "Interferon-gamma inducible Protein 10 (IP10), CXCL10 (gene 3627)", "experiment": "BSK_KF3CT_IP10: BioMAP Diversity Plus: KF3CT Assay for Interferon-gamma inducible Protein 10 (IP10) Biomarker Activity (AID 2283068)", "conditions": "primary human keratinocytes with fibroblasts; actives raise or lower the signal", "summary_of_the_method": "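ELISA read-out of IP-10 after 24 h chemical dosing of human skin primary co-culture (keratinocytes, foreskin fibroblasts). Gain or loss of signal relative to DMSO, bidirectional curve fit.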", "values": [
      {"smiles": "Cc1c(-c2cccnc2)c2ccccc2n1CCCCC(=O)O", "outcome": "inactive"},
      {"smiles": "CC[C@H]1CC[C@H](NCc2cc3c(cc2OC)[C@H]2C[C@H]2C(=O)N3C)[C@H](c2ccccc2)N1", "outcome": "inactive"},
      {"smiles": "CCOCCOCCOCCO", "outcome": "inactive"},
      {"smiles": "Cn1c(=O)cc(Oc2ccc(F)cc2F)c2cnc(NCC(C)(C)O)nc21", "outcome": "inactive"},
      {"smiles": "CC[C@H](C)C(=O)O[C@H]1C[C@@H](C)C=C2C=C[C@H](C)[C@H](CC[C@@H]3C[C@@H](O)CC(=O)O3)[C@H]21", "AC50": "34.6 µM (active)"},
      {"smiles": "Cc1ccc(S(=O)(=O)O)cc1C", "outcome": "inactive"},
      {"smiles": "C[C@](N)(Cc1ccc(O)c(O)c1)C(=O)O", "outcome": "inactive"},
      {"smiles": "CC(C)CCCCCCOC(=O)c1ccc(C(=O)OCCCCCCC(C)C)c(C(=O)OCCCCCCC(C)C)c1", "outcome": "inactive"},
      {"smiles": "O=C(O)CCN(C1(C(=O)NO)CCCC1)S(=O)(=O)c1ccc(Oc2ccc(F)cc2)cc1", "outcome": "inactive"},
      {"smiles": "CC(C)CCCCCCCOC(=O)CCCCC(=O)OCCCCCCCC(C)C", "outcome": "inactive"},
      {"smiles": "CNCc1ccc(NC(=O)c2c[nH]c3c2C(=O)CCC3)cc1", "outcome": "inactive"},
      {"smiles": "Cc1ccc(N)cc1O", "outcome": "inactive"},
      {"smiles": "Cc1[nH]cnc1C[C@H]1CCc2c(C)c3ccccc3n2C1=O", "outcome": "inactive"},
      {"smiles": "CCCCC(CC)COC(=O)c1ccc(C(=O)OCC(CC)CCCC)cc1", "note": "(stereo not given)", "outcome": "inactive"},
      {"smiles": "CC(C)CC(C)(O)C#CC(C)(O)CC(C)C", "note": "(stereo not given)", "outcome": "inactive"},
      {"smiles": "O=C(O)CC(O)C(=O)O", "note": "(stereo not given)", "outcome": "inactive"},
      {"smiles": "COc1cccc(-c2ccc(/C=C\\CN3CCCCCC3)cc2Cl)c1", "AC50": "29.7 µM (active)"},
      {"smiles": "CN(C)c1ccc(N=NS(=O)(=O)O)cc1", "outcome": "inactive"},
      {"smiles": "COC(=O)CC(=O)OC", "outcome": "inactive"},
      {"smiles": "CCOC(=O)CC(CC(=O)OCC)(OC(C)=O)C(=O)OCC", "outcome": "inactive"}
    ]}
  ]
}
